From PubChem BioAssay (NCATS)
A number with no mark means an inactive call. Records with an inconclusive call do not appear. The source made the active and inactive calls. Unless noted, calls follow the shape of the full dose curve.

Assay: Confirmation and Secondary Assay for Modulators of Hemoglobin Beta Chain Splicing at IVS2 705 locus (AID 930; active = well fitted activation curve with a large enough effect;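 also: GFP fluorescence per well restored by corrected splicing of the IVS2-705 intron in EGFP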; also: potency is read from the fitted curve at half-maximal effect;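 as to activation: HeLa cells stably expressing the EGFP-705 splicing reporter; % of control where 0% means no effect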)
Details: HeLa EGFP-705 splicing reporter, GFP fluorescence, 48 h; series mostly up to 46.1 µM; activation: at the top concentration
Method in brief: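 Splice-correction reporter: EGFP cDNA split by beta-globin intron 2 bearing the 705 mutation, stably in HeLa. Compound incubation 2 days, 37C; fluorescent objects 5-250 µm summed per well.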

Compound | activation | Potency
CC1(C)S[C@H]2C(NC(=O)[C@@H](N)c3ccc(O)cc3)C(=O)N2[C@@H]1C(=O)O (some centres not stated) | -0.138% | –
CN(C)CCc1c[nH]c2ccc(CC3COC(=O)N3)cc12 (configuration not stated) | 1.99% | –
C[C@@]12CCC(=O)C=C1C=CC1C2CC[C@]2(C)C1CC[C@@]21CCC(=O)O1 (some centres not stated) | 0.0372% | –
NC(CCC(=O)N[C@@H](CS)C(=O)NCC(=O)O)C(=O)O (some centres not stated) | 0.0881% | –
CC(C)Oc1ccc2c(=O)cc(-c3ccccc3)oc2c1 | 1.44% [at 38.3 µM] | –
CCCCCCCCCc1ccc(OCCOCCOCCOCCOCCOCCOCCOCCOCCO)cc1 | 0.33% [at 38.3 µM] | –
CC(=O)O[C@@]1(C(C)=O)CCC2C3CC(C)C4=CC(=O)CC[C@@]4(C)C3CC[C@]21C (some centres not stated) | 2.2% | –
N[C@@H]1C(O)OC(CO)C(O)C1O (some centres not stated) | 2.28% | –
CC(=O)OCC(=O)[C@@]12OC3(CCCC3)OC1CC1C3CCC4=CC(=O)C=C[C@@]4(C)[C@]3(F)C(O)C[C@]12C (some centres not stated) | -0.427% | –
CCC1OC(=O)CC(O)C(C)[C@@H](O[C@@H]2OC(C)[C@H](O[C@@H]3C[C@@](C)(O)C(O)C(C)O3)C(N(C)C)C2O)[C@H](CC=O)CC(C)C(=O)/C=C/C(C)=C/[C@@H]1COC1OC(C)C(O)C(OC)[C@@H]1OC (some centres not stated) | 2.64% | –
C=Cc1c(C)/c2[n-]/c1=C\c1[n-]c(c(CC)c1C)/C=c1\[n-]c3c(c1C)C(=O)C(C(=O)[O-])C=3c1[n-]c(c(C)c1CCC(=O)[O-])\C=2.[Cu].[Na+].[Na+] (configuration not stated) | 0.445% | –
CCC(=O)O[C@@]1(C(=O)CCl)C(C)CC2C3CCC4=CC(=O)C=C[C@@]4(C)[C@]3(F)C(O)C[C@]21C (some centres not stated) | 2.35% | –
CC(=O)[C@]1(O)CCC2C3C=C(Cl)C4=CC(=O)C5CC5[C@@]4(C)C3CC[C@]21C (some centres not stated) | 1.5% | –
CO[C@]12C(COC(N)=O)C3=C(C(=O)C(C)=C(N)C3=O)N1CC1NC12 (some centres not stated) | 0.205% | –
COC1OC(CO)C(OC2OC(C(=O)O)C(OC3OC(COS(=O)(=O)O)C(OC4OC(C(=O)O)C(OC5OC(CO)C(OC6OC(C(=O)O)C(OC7OC(COS(=O)(=O)O)C(OC8OC(C(=O)O)=C[C@H](O)C8OS(=O)(=O)O)C(O)C7NC(C)=O)[C@@H](O)C6O)C(O)C5NC(C)=O)[C@@H](O)C4O)C(O)C3NC(C)=O)[C@@H](O)C2O)C(O)C1NC(C)=O (some centres not stated) | -0.0731% [at 38.3 µM] | –
C[C@@]12C=CC(=O)C=C1CCC1C3CC(O)[C@@](O)(C(=O)CO)[C@]3(C)CC(O)[C@]12F (some centres not stated) | 2.68% | –
CCC1OC(=O)C(C)[C@@H](O[C@H]2C[C@@](C)(OC)C(O)C(C)O2)C(C)[C@@H](O[C@@H]2OC(C)CC(N(C)C)C2O)[C@@](C)(O)CC(C)C(=O)[C@@H](C)C(O)[C@]1(C)O (some centres not stated) | 2.97% | –
CC1C2CCC3C4CC=C5CC(N(C)C)CC[C@@]5(C)C4CC[C@@]32CN1C (some centres not stated) | 1.06% [at 38.3 µM] | –
COC1CC(O[C@H]2/C(C)=C/CC3CC(C[C@]4(CCC(C)C(C5CCCCC5)O4)O3)OC(=O)[C@H]3C=C(C)/C(=N/O)C4OC/C(=C\C=C\[C@@H]2C)[C@@]43O)OC(C)C1O (some centres not stated) | 0.665% | –
C#C[C@]1(O)CCC2C3CCC4=CC(=O)CCC4C3CC[C@@]21C (some centres not stated) | 1.23% | –
CCC(C)C(=O)OC1CC(O)C=C2C=CC(C)C(CCC(O)CC(O)CC(=O)O)C21 (configuration not stated) | 3.1% | –
OCC1OC(n2cnc3c(=S)nc[nH]c32)C(O)C1O (configuration not stated) | – | 3.98 µM (active)

Assay: qHTS Assay for Lipid Storage Modulators (AID 1519); also: % is scaled to controls: 0 for no effect and ±100 for the full control effect
Details: Drosophila S3 cells, BODIPY lipid droplet/cell ratio, laser cytometry; at 57.5 µM (top of the series); cells loaded with oleic acid
Method in brief: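 Cells seeded at 5,000 per well were treated with compounds over a concentration series and loaded with oleic acid (400 uM, as added). Lipid droplet fluorescence (488 nm excitation, 500-530 nm channel) was read by laser-scanning cytometry and normalized to 20 uM Triacsin C.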

Compound | activity change, negative = inhibition [%]
CC1(C)S[C@H]2C(NC(=O)[C@@H](N)c3ccc(O)cc3)C(=O)N2[C@@H]1C(=O)O (some centres not stated) | 9.47
N[C@H](Cc1ccc(O)cc1)C(=O)O | 2.68
CN(C)CCc1c[nH]c2ccc(CC3COC(=O)N3)cc12 (configuration not stated) | 10.6
COC(=O)CCCC[C@@H]1SC[C@@H]2NC(=O)N[C@@H]21 | 0.0624
C=C1CC/C=C(\C)CC[C@@H]2[C@@H]1CC2(C)C | -10.6
C[C@@]12CCC(=O)C=C1C=CC1C2CC[C@]2(C)C1CC[C@@]21CCC(=O)O1 (some centres not stated) | 7.74
CC1=C(C2=C(C)C(C(C)C)C3=C(C(=O)C(O)C3O)C2O)C(O)C2=C(C(O)C(O)C2=O)C1C(C)C (configuration not stated) | 1.34
C[C@H](CCC(=O)O)[C@H]1CC[C@H]2[C@H]3C(C[C@H](O)[C@]12C)[C@@]1(C)CC[C@@H](O)C[C@H]1C[C@H]3O (some centres not stated) | 9.53
NC(CCC(=O)N[C@@H](CS)C(=O)NCC(=O)O)C(=O)O (some centres not stated) | 8.76
CC(C)Oc1ccc2c(=O)cc(-c3ccccc3)oc2c1 | 14.1
C[C@@H]1O[C@@H](O[C@H]2[C@H](Oc3cc(O)c4c(c3)O[C@H](c3ccc(O)cc3)CC4=O)O[C@H](CO)[C@@H](O)[C@@H]2O)[C@H](O)[C@H](O)[C@H]1O | -1.6
N[C@H](CO)Cc1cnc[nH]1 | 3.9
COC1OC2COC(c3ccccc3)OC2C(O)C1O (configuration not stated) | 1.99
CCCCCCCCCc1ccc(OCCOCCOCCOCCOCCOCCOCCOCCOCCO)cc1 | -9.66
CC(=O)O[C@@]1(C(C)=O)CCC2C3CC(C)C4=CC(=O)CC[C@@]4(C)C3CC[C@]21C (some centres not stated) | -11.6
O=C(O)C1=C[C@@H](O)[C@@H](O)[C@H](O)C1 | 5.96
NC(=O)NCCC[C@H](N)C(=O)O | -0.41
N[C@@H]1C(O)OC(CO)C(O)C1O (some centres not stated) | 5.31
CC(=O)OCC(=O)[C@@]12OC3(CCCC3)OC1CC1C3CCC4=CC(=O)C=C[C@@]4(C)[C@]3(F)C(O)C[C@]12C (some centres not stated) | 9.16
CC1=CC(=O)[C@@H]2C[C@H]1C2(C)C | 4.82

Compound | activity change, negative = inhibition [%]
CCC1OC(=O)CC(O)C(C)[C@@H](O[C@@H]2OC(C)[C@H](O[C@@H]3C[C@@](C)(O)C(O)C(C)O3)C(N(C)C)C2O)[C@H](CC=O)CC(C)C(=O)/C=C/C(C)=C/[C@@H]1COC1OC(C)C(O)C(OC)[C@@H]1OC (some centres not stated) | 0.0526
COC(=O)[C@H]1[C@@H]2C[C@@H]3c4[nH]c5ccccc5c4CCN3C[C@H]2CC[C@H]1O | 4.52
CC[C@H](CC[C@@H](C)C1CC[C@H]2[C@@H]3CC=C4C[C@@H](O)CC[C@]4(C)[C@H]3CC[C@]12C)C(C)C (some centres not stated) | -0.0175
C=Cc1c(C)/c2[n-]/c1=C\c1[n-]c(c(CC)c1C)/C=c1\[n-]c3c(c1C)C(=O)C(C(=O)[O-])C=3c1[n-]c(c(C)c1CCC(=O)[O-])\C=2.[Cu].[Na+].[Na+] (configuration not stated) | 23.5
CCC(=O)O[C@@]1(C(=O)CCl)C(C)CC2C3CCC4=CC(=O)C=C[C@@]4(C)[C@]3(F)C(O)C[C@]21C (some centres not stated) | 11.7
CC(=O)[C@]1(O)CCC2C3C=C(Cl)C4=CC(=O)C5CC5[C@@]4(C)C3CC[C@]21C (some centres not stated) | 8.7
CO[C@]12C(COC(N)=O)C3=C(C(=O)C(C)=C(N)C3=O)N1CC1NC12 (some centres not stated) | 3.3
COC1OC(CO)C(OC2OC(C(=O)O)C(OC3OC(COS(=O)(=O)O)C(OC4OC(C(=O)O)C(OC5OC(CO)C(OC6OC(C(=O)O)C(OC7OC(COS(=O)(=O)O)C(OC8OC(C(=O)O)=C[C@H](O)C8OS(=O)(=O)O)C(O)C7NC(C)=O)[C@@H](O)C6O)C(O)C5NC(C)=O)[C@@H](O)C4O)C(O)C3NC(C)=O)[C@@H](O)C2O)C(O)C1NC(C)=O (some centres not stated) | 0.455
CC(C)CCCC(C)C1CCC2C3CC=C4CC(O)CCC4(C)C3CCC12C (configuration not stated) | 7.38
C[C@@]12C=CC(=O)C=C1CCC1C3CC(O)[C@@](O)(C(=O)CO)[C@]3(C)CC(O)[C@]12F (some centres not stated) | 10.8
O=c1[nH]c(=O)n([C@@H]2O[C@H](CO)[C@@H](O)[C@H]2O)cc1F | -3.28
CCC1OC(=O)C(C)[C@@H](O[C@H]2C[C@@](C)(OC)C(O)C(C)O2)C(C)[C@@H](O[C@@H]2OC(C)CC(N(C)C)C2O)[C@@](C)(O)CC(C)C(=O)[C@@H](C)C(O)[C@]1(C)O (some centres not stated) | -1.12
O=c1ccn([C@H]2C[C@H](O)[C@@H](CO)O2)c(=O)[nH]1 | 5.4
O=C(O)C1(O)C[C@H](O)C(O)[C@@H](O)C1 (some centres not stated) | -0.572
CC1C2CCC3C4CC=C5CC(N(C)C)CC[C@@]5(C)C4CC[C@@]32CN1C (some centres not stated) | 6.04
O=c1[nH]c(=O)n([C@@H]2O[C@H](CO)[C@@H](O)[C@H]2O)cc1Br | -8.5
COC1CC(O[C@H]2/C(C)=C/CC3CC(C[C@]4(CCC(C)C(C5CCCCC5)O4)O3)OC(=O)[C@H]3C=C(C)/C(=N/O)C4OC/C(=C\C=C\[C@@H]2C)[C@@]43O)OC(C)C1O (some centres not stated) | -12.3
C#C[C@]1(O)CCC2C3CCC4=CC(=O)CCC4C3CC[C@@]21C (some centres not stated) | 3.02
CCC(C)C(=O)OC1CC(O)C=C2C=CC(C)C(CCC(O)CC(O)CC(=O)O)C21 (configuration not stated) | 5.21
OCC1OC(n2cnc3c(=S)nc[nH]c32)C(O)C1O (configuration not stated) | 0.292
